Experimental data: PubChem BioAssay (Tox21)
Records with an inconclusive call do not appear. Active and inactive are the calls of the source. Calls come from the whole dose curve; as a rule, active = well fitted curve in the direction sought with a large enough effect in the repeat runs; inconclusive = weak or mixed curves; inactive = no such curve, though single readings can be large; an effect the other way counts as inactive or inconclusive.

Experiments:
[1] = A CellTox Green Cytotoxicity Assay to monitor cytotoxicity in HepG2 cells - 0 hour (AID 1224882); note: nearly all actives have a fitted effect of over 35% in size
In short: (§1)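 Real-time cytotoxicity: fluorescence of a cell-impermeant cyanine dye binding DNA of dead HepG2 cells, measured repeatedly (0–40 h) during compound exposure at 37 C. Cells seeded 600/well with reagent, dosed after 5 h.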

[2] = A CellTox Green Cytotoxicity Assay to monitor cytotoxicity in HepG2 cells - 32 hour (AID 1224883); note: nearly all actives have a fitted effect of over 50% in size
In short: as §1

[3] = A CellTox Green Cytotoxicity Assay to monitor cytotoxicity in HEK293 cells - 8 hour (AID 1224884); note: nearly all actives have a fitted effect of over 35% in size
In short: (§2)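 Fluorescence from a DNA-binding dye excluded by viable cells was measured repeatedly in the same HEK293 wells (600 cells/well) during continuous compound exposure at 37 C. Each assay gives one read point: 0, 8, 16, 24, 32 or 40 h.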

[4] = qHTS RealTime-Glo MT Cell Viability Assay in HepG2 cells - 16 hour (AID 1224885); note: nearly all actives have a fitted effect of over 50% in size
In short: (§3)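 Cell number in HepG2 cultures estimated from NanoLuc luminescence generated by metabolic reduction of a prosubstrate by living cells. The homogeneous, nonlytic format allowed repeated reads at 0, 8, 16, 24, 32 and 40 h of compound exposure.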

[5] = qHTS RealTime-Glo MT Cell Viability Assay in HEK293 cells - 24 hour (AID 1224886); note: top concentration of the series differs between compounds; nearly all actives have a fitted effect of over 50% in size
In short: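 Homogeneous bioluminescent viability format in HEK293 cells (600 cells/well). Following 5 h at 37 C/5% CO2, 23 nL compound was pintooled; the signal was measured repeatedly during 40 h incubation.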

[6] = qHTS RealTime-Glo MT Cell Viability Assay in HEK293 cells - 8 hour (AID 1224887); note: top concentration of the series differs between compounds; nearly all actives have a fitted effect of over 50% in size
In short: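 Luminescence, which tracks viable cell number through reduction of the prosubstrate to a NanoLuc substrate, was read over continuous 37 C culture. Cells (600/well) were premixed with reagent and rested 5 h before 23 nL of compound in DMSO was pinned.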

[7] = A CellTox Green Cytotoxicity Assay to monitor cytotoxicity in HEK293 cells - 16 hour (AID 1224888); note: nearly all actives have a fitted effect of over 35% in size
In short: as §2

[8] = qHTS RealTime-Glo MT Cell Viability Assay in HepG2 cells - 0 hour (AID 1224889); note: nearly all actives have a fitted effect of over 50% in size
In short: as §3

[9] = A CellTox Green Cytotoxicity Assay to monitor cytotoxicity in HepG2 cells - 8 hour (AID 1224890); note: nearly all actives have a fitted effect of over 45% in size
In short: as §1

[10] = qHTS assay to identify small molecule antagonists of the estrogen receptor alpha (ER-alpha) signaling pathway using the BG1 cell line in the presence of 0.1 nM 17-beta-estradiol - cell viability counter screen (AID 1259241); note: nearly all actives have a fitted effect of over 40% in size
In short: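 Following 5 days in phenol red-free medium with charcoal-stripped serum, VM7Luc4E2 cells received test compounds alongside 0.1 nM 17beta-estradiol (final) at 37C for 22 hr. Live cells were then quantified via protease-substrate fluorescence.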
% is set by controls: 0 for no effect and ±100 for the full control effect.

C[N+](=O)[O-]
inactive: outcome [1] | Potency [2] | Potency [3] | Potency [4] | Potency [5] | Potency [6] | Potency [7] | Potency [8] | Potency [9] | outcome [10]

C[N+](C)=CCl
inactive: outcome [1] | Potency [2] | Potency [3] | Potency [4] | Potency [5] | Potency [6] | Potency [7] | Potency [8] | Potency [9] | outcome [10]

CCC(=O)c1ccccc1
inactive: outcome [1] | Potency [2] | Potency [3] | Potency [4] | Potency [5] | Potency [6] | Potency [7] | Potency [8] | Potency [9] | outcome [10]

O=C1OC(CCN2CCCCC2)OC1(c1ccccc1)c1ccccc1 (centres undefined)
inactive: outcome [1] | Potency [2] | Potency [3] | Potency [4] | Potency [5] | Potency [6] | Potency [7] | Potency [8] | Potency [9] | outcome [10]

CNC(=O)O/N=C(\C)SC
inactive: outcome [1] | Potency [2] | Potency [3] | Potency [4] | Potency [5] | Potency [6] | Potency [7] | Potency [8] | Potency [9] | outcome [10]

O=C1CN=C(c2ccccc2)c2cc([N+](=O)[O-])ccc2N1
inactive: outcome [1] | Potency [2] | Potency [3] | Potency [4] | Potency [5] | Potency [6] | Potency [7] | Potency [8] | Potency [9] | outcome [10]

Nc1cnn(-c2ccccc2)c(=O)c1Cl
inactive: outcome [1] | Potency [2] | Potency [3] | Potency [4] | Potency [5] | Potency [6] | Potency [7] | Potency [8] | Potency [9] | outcome [10]

CCOC(=O)CP(=O)(OCC)OCC
inactive: outcome [1] | Potency [2] | Potency [3] | Potency [4] | Potency [5] | Potency [6] | Potency [7] | Potency [8] | Potency [9] | outcome [10]

COCC(=O)N(c1c(C)cccc1C)N1CCOC1=O
inactive: outcome [1] | Potency [2] | Potency [3] | Potency [4] | Potency [5] | Potency [6] | Potency [7] | Potency [8] | Potency [9] | outcome [10]

O=C(Oc1ccc(Br)cc1)N1CCN2CCC1CC2
inactive: outcome [1] | Potency [2] | Potency [3] | Potency [4] | Potency [5] | Potency [6] | Potency [7] | Potency [8] | Potency [9] | outcome [10]

CCC#N
inactive: outcome [1] | Potency [2] | Potency [3] | Potency [4] | Potency [5] | Potency [6] | Potency [7] | Potency [8] | Potency [9] | outcome [10]

CCCCN(CCCCO)N=O
inactive: outcome [1] | Potency [2] | Potency [3] | Potency [4] | Potency [5] | Potency [6] | Potency [7] | Potency [8] | Potency [9]

C=CC1CC=CCC1 (centres undefined)
inactive: outcome [1] | Potency [2] | Potency [3] | Potency [4] | Potency [5] | Potency [6] | Potency [7] | Potency [8] | Potency [9] | outcome [10]

CC(C)(C)OC(=O)c1ncn2c1[C@@H]1CCCN1C(=O)c1c(Br)cccc1-2
inactive: outcome [1] | Potency [2] | Potency [3] | Potency [4] | Potency [5] | Potency [6] | Potency [7] | Potency [8] | Potency [9] | outcome [10]

Cc1ncc(CNC(=O)N(CCCl)N=O)c(N)n1
inactive: outcome [1] | Potency [2] | Potency [3] | Potency [4] | Potency [5] | Potency [6] | Potency [7] | Potency [8] | outcome [10]

CCC1(c2ccccc2)C(=O)N=C(O)NC1=O (centres undefined)
inactive: outcome [1] | Potency [2] | Potency [3] | Potency [4] | Potency [5] | Potency [6] | Potency [7] | Potency [8] | outcome [10]

COc1cccc(C(=O)NN(C(=O)c2cc(C)cc(C)c2)C(C)(C)C)c1C
inactive: outcome [1] | Potency [2] | Potency [3] | Potency [4] | Potency [5] | Potency [6] | Potency [7] | Potency [8] | Potency [9] | outcome [10]

ClCCOCOCCCl
inactive: outcome [1] | Potency [2] | Potency [3] | Potency [4] | Potency [5] | Potency [6] | Potency [7] | Potency [8] | Potency [9] | outcome [10]

O=c1oc2ccccc2c(O)c1C1CCCc2ccccc21 (centres undefined)
inactive: outcome [1] | Potency [2] | Potency [3] | Potency [4] | Potency [5] | Potency [6] | Potency [7] | Potency [8] | outcome [10]

COC(=O)c1ccccc1S(=O)(=O)NC(=O)N(C)c1nc(C)nc(OC)n1
inactive: outcome [1] | Potency [2] | Potency [3] | Potency [4] | Potency [5] | Potency [6] | Potency [7] | Potency [8] | outcome [10]

CCCCC(=O)Cl
inactive: outcome [1] | Potency [2] | Potency [3] | Potency [4] | Potency [5] | Potency [6] | Potency [8] | Potency [9] | outcome [10]

CC(CCc1ccccc1)NC(C)C(O)c1ccc(O)cc1 (centres undefined)
inactive: outcome [1] | Potency [2] | Potency [3] | Potency [4] | Potency [5] | Potency [6] | Potency [7] | Potency [8] | Potency [9] | outcome [10]

O=C1c2ccccc2C(=O)c2ccccc21
inactive: cytotoxicity [1] 5.37% [at 15.8 µM] | cytotoxicity increase [2] 7.1% [at 15.8 µM] | cytotoxicity increase [3] 6.23% [at 15.8 µM] | activity change, negative = cytotoxic [4] 1.58% [at 15.8 µM] | activity change, negative = cytotoxicity [5] 20.7% [at 15.8 µM] | activity change, negative = cytotoxicity [6] 16.6% [at 15.8 µM] | activity change [7] 5.38% [at 15.8 µM, active compounds read high] | activity change, negative = cytotoxicity [8] 6.06% [at 15.8 µM] | cytotoxicity increase [9] 19.4% [at 15.8 µM] | activity change, negative = cytotoxicity [10] 0.424% [at 19 µM]
